Source: PubChem BioAssay
NadD block = NadD (S. aureus) enzyme inhibition. AID 602399. purified NadD enzyme, colorimetric absorbance read-out. inhibition, % at 20 µM. 360,000 tested, 0.78% active; in the data active means inhibition above about 26%
MsrA inh = inhibits bovine methionine sulfoxide reductase A; purified bovine MsrA, absorbance read-out; inhibition, % at 15.5 µM; 360,000 tested, 0.75% active; AID 651718; in the data active means inhibition above about 4.5%;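 further: 0% = vehicle wells with enzyme and 100% = reference inhibitor wells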
MsrA act = activators of bovine methionine sulfoxide reductase A; purified bovine MsrA, absorbance read-out; activation, % at 10.6 µM; 360,000 tested, 0.3% active; in the data active means activation above about 7.5%;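 further: 0% = vehicle and 100% = reference activator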
rCAG binder = r(CAG) repeat RNA binding; inhibition, % at 3 µM; TO-PRO-1 dye displacement fluorescence; 370,000 tested, 1.3% active;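 active means inhibition above the plate cutoff, the mean of all test compounds on that plate plus 3 SD, cut at about 35% in these data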;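 further: 0% = DMSO alone and 100% = 100 µM mitoxantrone as full dye displacement; higher means more dye released from RNA so lower well fluorescence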
NadD conf = confirmation of Staphylococcus aureus NadD inhibitors; shares compounds with NadD block; purified S. aureus NadD, colorimetric enzyme assay; inhibition, % at 20 µM; 2,000 tested, 13% active; in the data active means inhibition mostly above about 42%, no sharp cut-off; inactive means mostly below about 42%
Numbers without * were called inactive; nt = no result given; ! = a repeat was not active. A selection: hits, their analogues and other compounds. The true share with any hit is near 2.7%.

SMILES	NadD block	MsrA inh	MsrA act	rCAG binder	NadD conf
O=C(CNS(=O)(=O)c1ccccc1)N1CCc2ccccc2C1	-2	-1	-3	1	nt
C=C(C)[C@@H]1CC[C@]2(C(=O)O)CC[C@]3(C)C(CCC4[C@@]5(C)CC[C@H](O)C(C)(C)C5CC[C@]43C)C12 (some centres undefined)	3	0	0	3	nt
COc1ccccc1N1CCN(c2nc3ccccc3nc2C(C#N)C(=O)OC(C)C)CC1 (centres undefined)	37*	2	-2	5	6
COC(=O)[C@]12CCCCC=C1N(CCC1=CCCCC1)C(=O)[C@H](CC(=O)NCc1ccccc1)C2	-2	-1	3	4	nt
O=c1[nH]c2ccc(Cl)cc2c(-c2ccccc2)c1SC(=S)N1CCOCC1	40*	0	-2	3	-8
Cc1ccc(-c2cc(-c3ccco3)c3c(N)c(C(=O)NN)oc3n2)cc1	28*	0	-5	18	1
CCOc1ccc(NC(=O)c2ccc(NC(=O)CSc3nc4ccccc4c(=O)[nH]3)cc2)cc1	43*	0	-7	1	7
CN(C)c1ccnc2c[cH-]cc12.[Fe].c1ccc(-[c-]2[c-](-c3ccccc3)[c-](-c3ccccc3)[c-](-c3ccccc3)[c-]2-c2ccccc2)cc1 (centres undefined)	29*	0	-4	7	-8
O=C(CCNS(=O)(=O)c1ccccc1)OCC(=O)c1ccc(Cl)cc1	-4	0	-3	1	nt
COc1ccc(-c2csc(Nc3ncccc3C)n2)cc1OC	7	0	3	4	nt
CC(=O)Nc1ccc(NC2=Nc3ccccc3N3C2=Nc2c(c(C)nn2-c2ccccc2)C3c2ccccc2)cc1 (centres undefined)	37*	1	-10	5	31
O=C(CCCc1ccccn1)c1ccc(-c2ccccc2)cc1	2	-1	-2	3	nt
CCOc1ccc(CCN2C(=S)N([C@@H](CC(C)C)CN3CCC[C@@H]3CN3C(=S)NC[C@@H]3Cc3ccccc3)C[C@@H]2Cc2ccc(O)cc2)cc1	36*	0	-2	15	1
COc1ccccc1C=NN=C(NN=Cc1ccccc1OC)NN=Cc1ccccc1OC	35*	3	2	15	24
O=C(Nc1ccc(-c2csc(Nc3cccc(C(F)(F)F)c3)n2)cc1)c1cc([N+](=O)[O-])cc(C(F)(F)F)c1	33*	0	-1	4	5
CCn1c2ccccc2c2cc(NC(=O)COC(=O)c3cc(Cl)c(N)cc3OC)ccc21	36*	1	-3	32	26
COc1ccc(NC(=O)COC(=O)c2cccn2C)cc1S(=O)(=O)N1CCCCC1	-1	0	-9	6	nt
N#Cc1c(NC(=O)CN2C(=O)c3ccccc3C2=O)oc(-c2ccccc2)c1-c1ccccc1	33*	0	-3	4	15
CC(C)C[C@H]1CN([C@@H](Cc2ccccc2)CN2CCC[C@H]2CN2C(=O)C(=O)NC[C@@H]2Cc2ccc(O)cc2)C(=O)C(=O)N1CC1CCCCCC1	36*	3	-3	11	38
CCc1cc2c(cc3c(=O)n(CC(=O)NCCCN4CCCCCC4)nc(CC)n32)s1	31*	1	-1	6	-13
CNC(=O)NC(=O)C(C)OC(=O)c1c2c(nc3ccccc13)/C(=C/c1cccs1)CC2 (centres undefined)	33*	-1	-3	2	20
Oc1ccc(C[C@H]2CN([C@@H](Cc3cccc(O)c3)CN3CCC[C@@H]3CN3C(=S)NC[C@@H]3Cc3ccccc3)C(=S)N2CC2CCCCC2)cc1	44*	1	-3	9	33
COc1ccc(C(C[N+](=O)[O-])c2c(-c3ccccc3)cc3ccccn23)c(OC)c1 (centres undefined)	33*	1	-2	13	14
C=CCn1c(-c2csc(-c3ccc(Cl)cc3)n2)n[nH]c1=S	1	0	-1	5	nt
O=[N+]([O-])c1cccc(SSc2cccc([N+](=O)[O-])c2)c1	44*	1	17*	3	58*
SMILES	NadD block	MsrA inh	MsrA act	rCAG binder	NadD conf
Cc1ccc(C(=O)N/N=C\c2cccnc2)s1	-1	2	-2	-1	nt
CCc1cc2c(=O)nc3n(c2s1)Cc1ccccc1/C3=C(/O)c1ccccc1Cl	32*	1	-4	4	6
O/N=C/C1=C(Cl)c2ccccc2CC1	-6	1	-5	3	nt
O=C(Nc1cccc(S(=O)(=O)N2CCOCC2)c1)c1cc(=O)[nH]c2ccccc12	-4	0	-5	7	nt
O=c1c2ccccc2nc(SCCN2CCCCC2)n1CCc1ccccc1	-4	-1	-3	-2	nt
CCOC(=O)C1=C(C)OC(=Cc2ccccc2)C1=O	-3	1	1	7	nt
CC(C)(C)c1ccc(Oc2cccc(C3CC(=O)C(C4NCCc5ccccc54)C(=O)C3n3cncn3)c2)cc1 (centres undefined)	41*	1	-2	9	41
N/C(=N\N=C\c1ccnc2ccccc12)SC1CC(=O)N(c2ccc(Br)cc2)C1=O (centres undefined)	46*	-1	-4	23	7
Cn1c(CNC(=O)c2ccccc2F)nnc1SCCOc1ccccc1	-9	-1	-2	-4	nt
Cn1nccc1-c1ccc(C(=O)NCc2ccc(Cl)cc2)c2occc12	2	nt	-2	nt	nt
COCCNC(=O)C(c1ccc(F)cc1)N(C(=O)CCC(=O)Nc1ccccn1)C1CCCCC1 (centres undefined)	5	0	-2	-5	nt
CC(C)(C)S(=O)N1Cc2cc(C(=O)NCc3ccc(Oc4ccccc4)cc3)nc(-c3cccc(-c4cc5ccccc5o4)c3)c2[C@H]1CCO (some centres undefined)	35*	0	-4	15	23
Cc1cc(N2C(=O)C(O)=C(C(=O)c3ccc(C)o3)C2c2cccc(Cl)c2)no1 (centres undefined)	13	2	-9	27	nt
O=C(CNc1ccc2ccccc2c1)N/N=C/c1cc2ccccc2nc1Cl	40*	2	-4	24	21
Cc1ccc(N(CC(=O)NCc2ccc(F)cc2)C(=O)c2csnn2)cc1C	-9	-1	-2	-5	nt
CC(C)C[C@@H](CNCC(=O)[C@H](CC(=O)O)NC(=O)c1[nH]cnc1C(=O)N[C@H](CN)CC(C)C)NC(=O)c1nc[nH]c1C(=O)N[C@@H](Cc1ccccc1)C(=O)O	35*	0	-3	15	52*
CC1(C)C=Cc2c(c3c(c4c(=O)c(-c5ccc(O)cc5)coc24)OC(C)(C)CC3)O1	27	1	-4	7	nt
Fc1ccc(N/N=C/c2ccncc2)c(F)c1	-2	2	-7	7	nt
COc1ccc(N2CCN(Cc3cc(=O)oc4cc5c(cc34)CCCC5)CC2)cc1	3	1	-4	-1	nt
CC1CCc2c(sc3nc(CN4CCOCC4)nc(N4CCc5ccccc5C4)c23)C1 (centres undefined)	37*	0	2	0	18
Cc1ccc(/C=C/c2nc3sc(C(=O)O)c(C)c3c(=O)[nH]2)cc1[N+](=O)[O-]	36*	2	-2	14	1
O=C(Cc1csc(Nc2nc(=S)[nH]c3ccccc23)n1)N1CCN(c2cccc(C(F)(F)F)c2)CC1	33*	1	-5	5	8
CCCCn1c(NC(=O)CC)c(C#N)c2nc3ccccc3nc21	0	0	-13	14	nt
CNc1cncc(-c2cccc(OC)c2F)n1	2	1	-2	2	nt
O=C(Cc1csc(Nc2nc(=S)[nH]c3ccccc23)n1)NCc1cccc(Cl)c1	32*	1	-2	5	2
